Most compounds without a hit are left out; they make up all but 1.4% or so of the library.
DUSP3 inh – blocks human VHR1 dual specificity phosphatase. P51452. inhibition, % at 13.3 µM. recombinant VHR phosphatase, pNPP absorbance. actives 0.52% (n = 290,000); in the data active = inhibition above about 50%
Target sequence (P51452 whole entry, looked up): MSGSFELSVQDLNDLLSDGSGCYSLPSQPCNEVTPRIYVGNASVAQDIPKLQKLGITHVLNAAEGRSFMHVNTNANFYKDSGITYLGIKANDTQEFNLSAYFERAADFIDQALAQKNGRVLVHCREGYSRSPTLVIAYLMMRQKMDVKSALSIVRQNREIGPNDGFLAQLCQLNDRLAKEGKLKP
MazEF act – activators of E. coli MazEF toxin-antitoxin RNase. P0AE70. FAM/BHQ RNA-DNA oligo cleavage fluorescence, 5 h. activation, % at 20 µM. actives 0.32% (n = 350,000). AID 504720; in the data active = activation above about 50%
Target sequence (P0AE70 whole entry, looked up): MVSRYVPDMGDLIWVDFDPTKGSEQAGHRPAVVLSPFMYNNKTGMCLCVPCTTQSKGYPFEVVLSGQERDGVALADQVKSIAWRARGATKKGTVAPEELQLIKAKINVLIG
CCHF vOTU inh – CCHFV vOTU protease inhibition; Pep-AMC fluorescence; inhibition, % at 11.5 µM; actives 0.55% (n = 370,000); in the data active = inhibition above about 30%
3CLpro inhibitor – SARS-CoV 3CLpro protease inhibition; P0C6X7; recombinant SARS-CoV 3CLpro, quenched FRET peptide cleavage; inhibition, % at 6 µM; actives 0.14% (n = 290,000); in the data active = inhibition above about 12%
BJeLR viability – BJeLR cell viability loss; BJeLR (HRASV12) viability, CellTiter-Glo ATP luminescence, 48 h; actives 0.17% (n = 300,000); AID 1554; inhibition, % (concentration not given with the values); in the data active = inhibition above about 50%
Of the large screens only hits and unclear results are named; the others gave an inactive call.

O=C(CN1C(=O)S/C(=C\c2cccs2)C1=O)Nc1ccc(C(=O)O)c(O)c1	3CLpro inhibitor 14
NC1=NC2(CCCCC2)N(c2ccc(F)cc2)C(N)=N1	DUSP3 inh 52.9
CCCCCCCCN1CN2Cc3cc(OC)ccc3C2CS1(=O)=O (stereo not drawn)	none (no result: DUSP3 inh, MazEF act, 3CLpro inhibitor, BJeLR viability)
NNC(=O)CN1C(c2ccc(Cl)cc2)=Nc2ccc(Br)cc2C1c1ccccc1 (stereo not drawn)	none
CC(C)(C)NC(=S)Nc1ccc(Br)cc1	none
Cc1cccc(Oc2cc([N+](=O)[O-])cc3c2C(=O)Nc2ccccc2O3)c1	none
Cc1ccc(-n2[nH]c(C)c(/C=N/Nc3ccc([N+](=O)[O-])cc3[N+](=O)[O-])c2=O)cc1C	DUSP3 inh 50.5
Cc1noc(/C=C/c2ccco2)c1S(=O)(=O)N1CCC(C(=O)NC(C)c2ccccc2)CC1 (stereo not drawn)	DUSP3 inh 50.0
Cc1ccc(C)c(N(C(=O)c2csnn2)C(C(=O)NC2CCCCC2)c2ccccn2)c1 (stereo not drawn)	DUSP3 inh 50.4
Fc1ccc(Nc2cccc3nccnc23)cc1	none
Cc1[nH]n(-c2ccccc2)c(=O)c1/C=N/NC(=O)c1cccc([N+](=O)[O-])c1	none (no result: BJeLR viability)
COC(=O)[C@@]12CCCCC=C1N(CCc1ccc(Cl)cc1)C(=O)[C@H]2CC(=O)NCC1CCCCC1	none (no result: DUSP3 inh, MazEF act, 3CLpro inhibitor, BJeLR viability)
O=C(CNS(=O)(=O)c1ccccc1)N1CCN(c2ccccn2)CC1	none (no result: DUSP3 inh, MazEF act, 3CLpro inhibitor, BJeLR viability)
Cc1ccc(NC(=S)NNC(=O)c2cnccn2)cc1	none (no result: DUSP3 inh, MazEF act, 3CLpro inhibitor, BJeLR viability)
Nc1nc(Sc2ccc([N+](=O)[O-])c3nonc23)c2[nH]cnc2n1	MazEF act 60 (no result: DUSP3 inh, 3CLpro inhibitor, BJeLR viability)
COc1[nH]c(/N=C/c2ccccc2)c(C#N)c1C#N	MazEF act 74.3
COC(=O)C1=C(C)N(C)C(C)=C(C(=O)OC)C1c1ccccn1	MazEF act 94
Cn1cccc1CC(=O)NN=C/C=C\c1ccco1	none (no result: DUSP3 inh, MazEF act, 3CLpro inhibitor, BJeLR viability)
Cc1ccc(/C=N/n2c(C)cc(C)c(C#N)c2=O)cc1	none
O=C(c1ccccc1F)N1CCN(c2ccccc2F)CC1	DUSP3 inh 53
COC(=O)c1cc(-c2cccc(C(C)C)c2)c(=O)n2c1CCC2	none (no result: DUSP3 inh, MazEF act, 3CLpro inhibitor, BJeLR viability)
COc1ccccc1/C=C1/SC(=S)N(CCC(=O)Nc2cccnc2)C1=O	MazEF act 435
CN(C)C=Nc1c(Br)cc(Br)c2nonc12	MazEF act 228
Cc1c(C(=O)N2CCCC2)oc2ccc(Br)cc12	DUSP3 inh 53
Cc1cccc2cc3c(N)c(C(=O)N4CCc5ccccc54)sc3nc12	MazEF act 86
CN(C)CC(O)COc1cccc(OCC(O)CN(C)C)c1 (stereo not drawn)	none
CC1CCN(C2(O)C(=O)Nc3ccc(Br)cc32)CC1 (stereo not drawn)	none
COC(=O)c1ccc(S(=O)(=O)N2CCC(NC(=O)CCC3CCCC3)CC2)cc1	none (no result: DUSP3 inh, MazEF act, 3CLpro inhibitor, BJeLR viability)
CCCCNS(=O)(=O)/C=C/c1ccc(OC)cc1CNC(=O)OC(C)(C)C	none (no result: DUSP3 inh, MazEF act, 3CLpro inhibitor, BJeLR viability)
C=CCn1c(CNC(=O)c2cccs2)nnc1SCC(=O)c1ccc(Br)cc1	MazEF act 71
O=c1[nH]cnc2scc(-c3ccc(-c4ccccc4)cc3)c12	MazEF act 83
Cc1oc(/N=C/c2ccccc2)c(C#N)c1C	none
O=C1Nc2ccccc2Oc2cc([N+](=O)[O-])cc(Oc3ccccc3)c21	MazEF act 53
CCN1CCN(C(=S)c2ccc(OCC(=O)NCc3ccccc3)cc2)CC1	none
COc1ccc(C(=O)N(C)Cc2ccc(C)o2)cc1OC1CCN(C(C)C)CC1	none
COc1ccc2c(c1)CCc1sc(NC(=O)c3ccco3)nc1-2	none (no result: CCHF vOTU inh)
O=[N+]([O-])c1ccccc1/C=N/N1CCN(Cc2ccccc2)CC1	DUSP3 inh 58
O=[N+]([O-])c1cccc(CP(=O)(c2ccccc2)c2ccccc2)c1	none (no result: DUSP3 inh, 3CLpro inhibitor, BJeLR viability)
CC(C(=O)N1CCCc2c1c(=O)oc1ccc(O)cc21)N1CCc2ccccc2C1 (stereo not drawn)	DUSP3 inh 56 (no result: CCHF vOTU inh)
Cc1ccc(OCc2nn3c(C4CCCCC4)nnc3s2)cc1	none (no result: DUSP3 inh, MazEF act, 3CLpro inhibitor, BJeLR viability)
O=C(NCCc1ccccc1)OCc1cn(-c2cccc(C(F)(F)F)c2)nn1	none (no result: DUSP3 inh, MazEF act, 3CLpro inhibitor, BJeLR viability)
Nc1c(N2CCCC2)cc(Cl)c2nonc12	DUSP3 inh 56 (no result: CCHF vOTU inh)
CC(C(=O)O)N(C(=O)c1ccccc1)c1ccc(F)cc1 (stereo not drawn)	DUSP3 inh 53
CCOC(=O)C1Oc2ccccc2C(c2cccc3ccccc23)=C1C(=O)OC (stereo not drawn)	MazEF act 146.3 (no result: DUSP3 inh, 3CLpro inhibitor, BJeLR viability)
COCCn1c(SCCN2CCOCC2)nc2c1c(=O)[nH]c(=O)n2C	DUSP3 inh 58
CNC(=O)COc1ccccc1C(=O)Nc1ccc2c(c1)oc1ccccc12	DUSP3 inh 55
CCCCNC(=O)C1(C(=O)c2ccc(OC)cc2)CC(c2ccccn2)=NO1 (stereo not drawn)	none (no result: DUSP3 inh, MazEF act, 3CLpro inhibitor, BJeLR viability)
N#Cc1cccc(NC(=O)OC2CC3CC2[C@H]2CCCCN2[C@H]3Cc2ccccc2)c1 (stereo partly drawn)	none (no result: DUSP3 inh, MazEF act, 3CLpro inhibitor, BJeLR viability)
CCN(CC)c1ccc(NC(=O)CSc2nnc(-c3ccc(Cl)cc3)n2Cc2ccco2)cc1	none (no result: DUSP3 inh, MazEF act, 3CLpro inhibitor, BJeLR viability)
COCCCN1C(=O)[C@H](CC(=O)NCCC(C)C)[C@]2(C(=O)OC)CCCCC=C12	none (no result: DUSP3 inh, MazEF act, 3CLpro inhibitor, BJeLR viability)
N#CC1(N2CCN(C(=O)c3ccccc3)CC2)CCCCC1	DUSP3 inh 53.9
O=S(=O)(c1sccc1Br)n1c(CN2CCOCC2)nc2ccccc21	none (no result: DUSP3 inh, MazEF act, 3CLpro inhibitor, BJeLR viability)
CC(C)c1nc2sc3c(=O)[nH]cnc3c2c2c1CCC2	none
COc1ccccc1/C=C(/CC(=O)NCc1ccccc1)c1nc2ccccc2s1	DUSP3 inh 54
CC1CCC(=NNS(=O)(=O)c2ccc([N+](=O)[O-])cc2)CC1 (stereo not drawn)	MazEF act 110.2 (no result: DUSP3 inh, 3CLpro inhibitor, BJeLR viability)
COc1cc(Cl)ccc1OCc1cc(C(=O)N2C[C@H]3CC[C@H]2C3)no1	DUSP3 inh 53
COc1ccc2cc(C#N)c(SCC(=O)N3CC(=O)Nc4ccccc43)nc2c1	none (no result: CCHF vOTU inh)
CC(C)(C)OC(=O)N1CC=C2C(C#N)=C(N)C(C#N)(C#N)[C@H](c3cccnc3)[C@H]2C1	MazEF act 124.8
CCN(CC)c1nc2ccccc2nc1C(C#N)C(=O)NCCc1ccccc1 (stereo not drawn)	MazEF act active
CCCCN=C[C@]12CCC(O)CC1(O)CCC1[C@@H]2CC[C@]2(C)[C@H](C3C=CC(=O)O3)CCC12O (stereo partly drawn)	BJeLR viability 68
O=C(CN1CCC(n2nnc3cc(F)ccc32)CC1)NC1CC1	none
COc1ccc(/C=N/Nc2ncc(Br)cn2)c(OC)c1	DUSP3 inh 87.8
N#CC(C#N)=Cc1ccc(-c2ccccc2F)o1	MazEF act 148.6 (no result: BJeLR viability)
O=[N+]([O-])c1ccc(CP(=O)(c2ccccc2)c2ccccc2)cc1	DUSP3 inh 56
COC(=O)c1sc2nc(SCc3cccc(F)c3)n(N)c(=O)c2c1C	MazEF act 133
O=C(CN1CCC(n2nnc3cc(F)ccc32)CC1)NCCc1ccccc1	DUSP3 inh 53
CCOC(=O)[C@@H]1CSCCS(=O)(=O)N1Cc1ccccc1	none (no result: DUSP3 inh, MazEF act, 3CLpro inhibitor, BJeLR viability)

Assay outcomes deposited in PubChem BioAssay by several laboratories.
